# A number with no mark means an inactive call. Records with an inconclusive call do not appear. A call without a number means that no potency is given here. Active and inactive are the calls of the source. The call rests on the fitted dose curve; in most records, active means well fitted curve in the direction sought with a large enough effect; inconclusive means small, poorly fitted or top-dose-only effect, or another doubt; inactive means no such curve, though single readings can be large; an effect the other way counts as inactive or inconclusive.
# Experiments:
# [1] = target: Rap guanine nucleotide exchange factor 3 (Homo sapiens) (UniProt O95398); assay: Confirmatory qHTS for agonist of cAMP-regulated guanine nucleotide exchange factor 3 (EPAC1) (AID 1645881);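 further: EPAC1 catalysed release of BODIPY-GDP from Rap1B seen as fluorescence loss; nearly all actives have a fitted effect of over 75% in size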
# Rap guanine nucleotide exchange factor 3 (Homo sapiens), sequence (O95398 whole entry, looked up): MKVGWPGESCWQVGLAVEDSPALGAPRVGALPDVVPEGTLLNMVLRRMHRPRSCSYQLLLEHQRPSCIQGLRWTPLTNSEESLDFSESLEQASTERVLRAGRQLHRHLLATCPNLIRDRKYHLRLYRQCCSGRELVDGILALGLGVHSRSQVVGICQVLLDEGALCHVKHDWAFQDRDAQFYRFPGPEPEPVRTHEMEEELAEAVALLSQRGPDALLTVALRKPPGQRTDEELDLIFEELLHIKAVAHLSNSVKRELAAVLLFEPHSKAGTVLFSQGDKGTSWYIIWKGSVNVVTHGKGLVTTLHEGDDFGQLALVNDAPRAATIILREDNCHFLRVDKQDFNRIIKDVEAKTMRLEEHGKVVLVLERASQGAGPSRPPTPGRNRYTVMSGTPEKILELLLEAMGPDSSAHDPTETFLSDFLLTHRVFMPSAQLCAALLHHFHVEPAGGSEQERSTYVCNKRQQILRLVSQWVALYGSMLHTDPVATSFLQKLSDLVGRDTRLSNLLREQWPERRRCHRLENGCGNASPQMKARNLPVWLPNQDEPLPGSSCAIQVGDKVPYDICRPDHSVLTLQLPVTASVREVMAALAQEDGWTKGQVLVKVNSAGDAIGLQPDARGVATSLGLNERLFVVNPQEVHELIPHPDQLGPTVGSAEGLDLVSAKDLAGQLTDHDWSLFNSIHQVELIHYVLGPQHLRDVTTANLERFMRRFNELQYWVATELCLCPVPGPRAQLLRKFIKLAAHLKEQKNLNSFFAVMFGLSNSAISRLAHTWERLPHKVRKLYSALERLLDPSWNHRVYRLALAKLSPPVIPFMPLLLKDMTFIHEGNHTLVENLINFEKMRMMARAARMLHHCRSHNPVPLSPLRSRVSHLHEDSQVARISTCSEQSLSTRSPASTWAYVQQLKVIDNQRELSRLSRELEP
# [2] = target: Rap guanine nucleotide exchange factor 4 (Homo sapiens) (UniProt Q8WZA2); assay: Confirmatory qHTS for agonist of cAMP-regulated guanine nucleotide exchange factor 4 (EPAC2) (AID 1645884);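 further: nucleotide exchange releases bodipy-GDP from Rap1 and this lowers its fluorescence; nearly all actives have a fitted effect of over 65% in size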
# Rap guanine nucleotide exchange factor 4 (Homo sapiens), sequence (Q8WZA2 whole entry, looked up): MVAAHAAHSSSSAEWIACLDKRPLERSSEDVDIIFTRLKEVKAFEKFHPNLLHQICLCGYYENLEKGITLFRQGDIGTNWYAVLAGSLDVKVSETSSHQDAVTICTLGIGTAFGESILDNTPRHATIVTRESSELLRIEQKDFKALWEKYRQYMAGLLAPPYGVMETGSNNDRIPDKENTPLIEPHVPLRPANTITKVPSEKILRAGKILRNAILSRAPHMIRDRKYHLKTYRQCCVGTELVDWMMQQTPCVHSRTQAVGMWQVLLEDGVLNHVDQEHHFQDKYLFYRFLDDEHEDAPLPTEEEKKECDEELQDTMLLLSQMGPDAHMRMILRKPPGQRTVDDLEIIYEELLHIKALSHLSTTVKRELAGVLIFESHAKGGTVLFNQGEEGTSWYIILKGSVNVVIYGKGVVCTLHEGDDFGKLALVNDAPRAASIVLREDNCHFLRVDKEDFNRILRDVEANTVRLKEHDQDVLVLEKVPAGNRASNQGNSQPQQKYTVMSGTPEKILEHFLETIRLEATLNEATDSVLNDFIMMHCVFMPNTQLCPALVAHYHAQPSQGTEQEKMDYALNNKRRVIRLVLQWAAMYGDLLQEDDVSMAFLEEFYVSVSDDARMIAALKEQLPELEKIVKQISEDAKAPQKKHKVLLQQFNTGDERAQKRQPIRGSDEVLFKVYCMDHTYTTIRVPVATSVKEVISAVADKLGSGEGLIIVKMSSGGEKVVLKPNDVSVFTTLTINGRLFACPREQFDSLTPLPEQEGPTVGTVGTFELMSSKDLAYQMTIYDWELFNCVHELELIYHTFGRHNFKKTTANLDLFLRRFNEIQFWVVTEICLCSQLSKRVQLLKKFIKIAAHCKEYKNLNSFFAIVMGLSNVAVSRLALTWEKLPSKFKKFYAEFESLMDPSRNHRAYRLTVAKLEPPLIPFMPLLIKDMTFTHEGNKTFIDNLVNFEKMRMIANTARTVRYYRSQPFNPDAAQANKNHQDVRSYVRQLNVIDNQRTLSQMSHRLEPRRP
# [3] = target: Rap guanine nucleotide exchange factor 4 (Homo sapiens) (UniProt Q8WZA2); assay: Confirmatory qHTS for antagonist of cAMP-regulated guanine nucleotide exchange factor 4 (EPAC2) (AID 1645885); further: nearly all actives have a fitted effect of over 25% in size
# [4] = target: Rap guanine nucleotide exchange factor 3 (Homo sapiens) (UniProt O95398); assay: Counterscreen qHTS for antagonist of cAMP-regulated guanine nucleotide exchange factor 3 (EPAC1) (AID 1645888);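 further: fluorescence loss as bound BODIPY-GDP is released from Rap1B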
# Outline: (§1)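 Rap1B–BODIPY-GDP (250 nM) with 50 uM GDP; compounds pin-transferred to 9.74 nM–152 uM final (activator) or from 7.32 nM upwards (inhibitor). Fluorescence Ex/Em 480/540 nm read at 5 and 30 min, then after adding cAMP or buffer, at room temperature.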
# [5] = target: Rap guanine nucleotide exchange factor 3 (Homo sapiens) (UniProt O95398); assay: Counterscreen qHTS for agonist of cAMP-regulated guanine nucleotide exchange factor 3 (EPAC1) (AID 1645889); further: nearly all actives have a fitted effect of over 40% in size; further: potency means the concentration at half of the fitted maximal effect
# Outline: as §1
# [6] = target: Tumor susceptibility gene 101 protein (Homo sapiens) (UniProt Q99816); assay: qHTS Assay for Iinhibitors of HIV-1 Budding by Blocking the Interaction of PTAP/TSG101: Hit Validation (AID 651600); further: nearly all actives have a fitted effect of over 70% in size; further: potency means the concentration at half of the fitted maximal effect
# Tumor susceptibility gene 101 protein (Homo sapiens), sequence (Q99816 whole entry, looked up, the tested form may be a part): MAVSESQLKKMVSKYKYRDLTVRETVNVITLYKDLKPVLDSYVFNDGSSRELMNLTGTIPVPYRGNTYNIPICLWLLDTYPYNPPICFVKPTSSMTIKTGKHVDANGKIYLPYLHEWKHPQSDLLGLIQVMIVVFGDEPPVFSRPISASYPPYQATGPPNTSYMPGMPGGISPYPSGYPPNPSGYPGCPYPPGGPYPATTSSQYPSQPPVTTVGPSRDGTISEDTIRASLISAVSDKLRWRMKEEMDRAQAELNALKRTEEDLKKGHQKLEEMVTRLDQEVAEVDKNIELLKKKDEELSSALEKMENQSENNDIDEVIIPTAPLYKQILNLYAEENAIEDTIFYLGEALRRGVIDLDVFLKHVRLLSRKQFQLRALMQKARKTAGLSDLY
# Outline: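 FITC-PTAP peptide (50 nM final) binding to Tsg101 binding domain (10 uM final) was measured by polarization after 20 min at r.t. with compounds, in 10 mM HEPES pH 7.5 buffer with 0.15 M NaCl and 0.01% Tween 20.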
# [7] = HepG2 viability counterscreen (readout 2: ATP content) against the NCATS DSHEA and TCM libraries (AID 1794840);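 further: HepG2 cells exposed to substances for about 24 h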
# Outline: (§2)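 Readout 1: cellular protease activity, GF-AFC substrate (25 uM final, 30 min, fluorescence 380/510 nm). Readout 2: ATP content by CellTiter-Glo luminescence after 30 min at RT. Both follow ~24 h exposure of HepG2 cells (1,000/well) to substances.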
# [8] = HepG2 viability counterscreen (readout 1: protease activity) against the NCATS DSHEA and TCM libraries (AID 1794841);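 further: cells exposed to compounds for about 24 h before the protease read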
# Outline: as §2
# [9] = target: Cytochrome P450 3A4 (Homo sapiens) (UniProt P08684); assay: qHTS for inhibitors of CYP3A4 against the NCATS DSHEA and TCM libraries (AID 1919971);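 further: inhibition lowers luminescence from luciferin made by CYP3A4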
# Cytochrome P450 3A4 (Homo sapiens), sequence (P08684 whole entry, looked up, canonical isoform): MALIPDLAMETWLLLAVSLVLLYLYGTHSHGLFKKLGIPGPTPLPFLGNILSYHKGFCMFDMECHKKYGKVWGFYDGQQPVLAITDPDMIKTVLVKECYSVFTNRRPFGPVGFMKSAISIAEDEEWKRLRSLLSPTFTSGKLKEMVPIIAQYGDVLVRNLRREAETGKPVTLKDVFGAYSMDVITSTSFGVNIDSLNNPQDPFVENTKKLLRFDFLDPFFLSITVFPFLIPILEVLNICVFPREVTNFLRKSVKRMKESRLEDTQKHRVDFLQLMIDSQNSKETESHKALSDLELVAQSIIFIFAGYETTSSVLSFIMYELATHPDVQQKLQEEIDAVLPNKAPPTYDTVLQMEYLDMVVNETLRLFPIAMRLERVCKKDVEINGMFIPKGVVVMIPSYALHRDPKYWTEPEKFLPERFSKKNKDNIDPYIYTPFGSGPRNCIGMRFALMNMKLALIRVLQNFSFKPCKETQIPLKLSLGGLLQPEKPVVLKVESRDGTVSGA
# Outline: (§3)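 Isoform-specific enzyme and substrate levels; enzyme-free wells as background. Reaction: 1x NADPH regenerating system, 30-45 min, room temperature, shielded from light; luminescent detection reagent added, 30 min.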
# [10] = target: Cytochrome P450 2D6 (Homo sapiens) (UniProt P10635); assay: qHTS for inhibitors of CYP2D6 against the NCATS DSHEA and TCM libraries (AID 1919972)
# Cytochrome P450 2D6 (Homo sapiens), sequence (P10635 whole entry, looked up): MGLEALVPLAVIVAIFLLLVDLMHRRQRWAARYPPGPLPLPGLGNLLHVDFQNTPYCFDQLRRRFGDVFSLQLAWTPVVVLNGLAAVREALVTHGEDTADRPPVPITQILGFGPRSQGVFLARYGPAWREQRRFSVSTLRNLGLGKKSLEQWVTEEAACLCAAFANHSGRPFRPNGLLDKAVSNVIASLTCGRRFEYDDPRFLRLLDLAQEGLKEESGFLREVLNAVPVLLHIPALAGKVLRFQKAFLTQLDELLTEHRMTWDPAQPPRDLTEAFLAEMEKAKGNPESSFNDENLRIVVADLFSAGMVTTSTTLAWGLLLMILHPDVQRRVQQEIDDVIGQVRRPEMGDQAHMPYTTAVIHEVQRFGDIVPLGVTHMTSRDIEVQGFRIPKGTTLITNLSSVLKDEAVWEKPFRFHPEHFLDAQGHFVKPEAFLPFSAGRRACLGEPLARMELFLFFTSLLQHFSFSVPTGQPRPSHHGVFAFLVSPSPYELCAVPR
# Outline: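 qHTS, concentration–response format with most substances from 19.5 nM. CYP2D6 + pro-luciferin substrate, 15 min with compound, then 1x NADPH regen, 30–45 min RT dark. Glo detection 30 min, luminescence. Quinidine control.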
# [11] = target: Cytochrome P450 2C9 (Homo sapiens) (UniProt P11712); assay: qHTS for inhibitors of CYP2C9 against the NCATS DSHEA and TCM libraries (AID 1919973);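 further: luminogenic pro-luciferin CYP2C9 substrate turned into luciferin with NADPH regeneration; series mostly up to about 34 µM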
# Cytochrome P450 2C9 (Homo sapiens), sequence (P11712 whole entry, looked up): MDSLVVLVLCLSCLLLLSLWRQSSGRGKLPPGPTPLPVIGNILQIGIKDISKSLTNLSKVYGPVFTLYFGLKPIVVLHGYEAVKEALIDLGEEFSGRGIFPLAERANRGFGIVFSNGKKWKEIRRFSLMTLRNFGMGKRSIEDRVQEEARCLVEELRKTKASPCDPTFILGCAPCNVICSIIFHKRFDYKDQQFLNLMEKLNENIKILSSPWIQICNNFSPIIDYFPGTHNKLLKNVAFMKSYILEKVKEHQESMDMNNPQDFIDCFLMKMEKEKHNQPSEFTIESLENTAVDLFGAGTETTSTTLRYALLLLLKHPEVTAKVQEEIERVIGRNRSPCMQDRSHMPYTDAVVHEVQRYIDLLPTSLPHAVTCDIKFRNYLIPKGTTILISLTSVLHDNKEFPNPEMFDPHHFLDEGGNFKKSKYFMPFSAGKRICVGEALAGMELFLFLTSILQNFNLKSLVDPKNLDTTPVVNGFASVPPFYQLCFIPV
# Outline: as §3
# [12] = KB-3-1 P-gp reporter qHTS against the NCATS DSHEA and TCM libraries (AID 1919975)
# Outline: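 Cell viability by CellTiter-Glo luminescence following ~72 h compound exposure (concentration-response). Uses parental, non-P-gp-overexpressing KB-3-1 line, 500 cells/well in DMEM/10% FBS, attached ~4 h before dosing.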
# [13] = target: Cytochrome P450 1A2 (Homo sapiens) (UniProt P05177); assay: qHTS for inhibitors of CYPIA2 against the NCATS DSHEA and TCM libraries (AID 1919976);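 further: light from luciferin formed by CYP1A2 from a pro-luciferin substrate; series mostly up to about 37 µM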
# Cytochrome P450 1A2 (Homo sapiens), sequence (P05177 whole entry, looked up): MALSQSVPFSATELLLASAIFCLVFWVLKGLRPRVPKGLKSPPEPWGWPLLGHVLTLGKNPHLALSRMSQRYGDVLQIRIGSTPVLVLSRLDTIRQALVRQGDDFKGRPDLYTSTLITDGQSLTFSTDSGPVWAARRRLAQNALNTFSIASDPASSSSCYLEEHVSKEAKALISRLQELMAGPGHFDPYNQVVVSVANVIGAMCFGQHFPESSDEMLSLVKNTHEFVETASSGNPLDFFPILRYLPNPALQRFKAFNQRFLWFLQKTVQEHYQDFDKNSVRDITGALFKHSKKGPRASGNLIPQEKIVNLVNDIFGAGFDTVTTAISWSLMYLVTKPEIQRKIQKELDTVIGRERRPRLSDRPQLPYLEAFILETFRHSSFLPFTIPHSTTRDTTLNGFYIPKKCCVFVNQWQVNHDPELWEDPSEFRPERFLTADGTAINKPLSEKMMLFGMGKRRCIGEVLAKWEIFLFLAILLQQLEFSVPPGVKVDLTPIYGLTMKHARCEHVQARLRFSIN
# Outline: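 Furafylline served as the plate control. Compounds met CYP1A2 and pro-luciferin substrate 15 min before NADPH regeneration solution (1x) was added; after 30-45 min at RT, P450-Glo reagent was added for 30 min and luminescence was measured.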
# [14] = qHTS Counterscreen for compound interference against the NCATS DSHEA and TCM libraries (AID 1919978); conditions: firefly luciferase detection reagent interference, luminescence;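 further: compounds preincubated with 1 µM D-luciferin or buffer before detection reagent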
# Outline: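 With 1 uM D-luciferin or phosphate buffer only, compounds at final 19.5 nM–39.8 uM were incubated for 15 min at room temperature. Luciferase detection reagent was then added, and luminescence was measured after a further 30 min at room temperature.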
# [15] = Dual reporter qHTS for agonist of Pregnane X Receptor (hPXR) against the NCATS DSHEA and TCM libraries: Fluorescence readout (AID 1920058)
# Outline: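 In this qHTS counter-read, reporter-bearing HepG2 cells in charcoal-stripped serum received substances for approximately 24 h before viability was assessed fluorometrically with CellTiter-Fluor.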
# [16] = target: Nuclear receptor subfamily 1 group I member 2 (Homo sapiens) (UniProt O75469); assay: Dual reporter qHTS for agonist of Pregnane X Receptor (hPXR) against the NCATS DSHEA and TCM libraries: Luminescence readout (AID 1920059)
# Nuclear receptor subfamily 1 group I member 2 (Homo sapiens), sequence (O75469 whole entry, looked up): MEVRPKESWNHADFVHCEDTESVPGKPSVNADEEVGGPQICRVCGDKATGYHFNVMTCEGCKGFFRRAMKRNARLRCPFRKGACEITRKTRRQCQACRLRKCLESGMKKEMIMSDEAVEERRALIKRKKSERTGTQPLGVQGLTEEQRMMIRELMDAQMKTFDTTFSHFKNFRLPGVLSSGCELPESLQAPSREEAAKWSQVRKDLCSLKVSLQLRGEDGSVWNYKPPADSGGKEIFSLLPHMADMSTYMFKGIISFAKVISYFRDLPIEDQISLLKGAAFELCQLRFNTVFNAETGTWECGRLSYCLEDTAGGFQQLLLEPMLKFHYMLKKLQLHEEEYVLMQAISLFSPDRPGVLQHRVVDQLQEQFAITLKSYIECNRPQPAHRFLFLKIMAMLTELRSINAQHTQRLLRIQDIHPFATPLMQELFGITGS
# Outline: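 hPXR-Luc HepG2 cells, 2000/well in 5% charcoal-stripped FBS medium, attached 5 h, then exposed 24 h at 37C to compounds. Viability by CellTiter-Fluor, then luciferase luminescence with ONE-Glo.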
# [17] = Dual reporter qHTS for antagonist of Pregnane X Receptor (hPXR) against the NCATS DSHEA and TCM libraries: Fluorescence Readout (AID 1920061)
# Outline: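 Antagonist mode: rifampicin 2 uM final co-added with compounds to hPXR-LucHepG2 cells for 24 h at 37C. Viability by CellTiter-Fluor, Ex/Em 405/540 nm, 1 h; reporter by ONE-Glo luminescence.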
structure (smiles),measurement,setting,value
C[C@@H]1CC=C[C@@H]2[C@H]1C(=O)N(Cc1ccccc1)[C@H]2c1ccccc1Br,Potency,[1],inactive
same,Potency,[2],inactive
same,Potency,[3],inactive
same,Potency,[4],inactive
same,Potency,[5],inactive
Cc1c2ccccc2nc2c(F)c(NC(C)C)c(F)c(F)c12,Potency,[6],inactive
same,Potency,[1],inactive
same,Potency,[2],inactive
same,Potency,[3],inactive
same,Potency,[4],inactive
O=C(CCl)N1c2ccccc2Oc2ccc3ccccc3c21,Potency,[6],inactive
same,Potency,[1],inactive
same,Potency,[2],inactive
same,Potency,[3],inactive
same,Potency,[4],inactive
same,Potency,[5],35.5 µM (active)
Cc1c2cc(O)c(=O)cc-2oc2cc(O)c(O)cc12,Potency,[6],1.83 µM (active)
same,Potency,[1],inactive
same,activation,[2],"-3.29% [at 17.1 µM, percent relative to cAMP agonist control]"
same,Potency,[3],inactive
same,"activity change, negative = inhibition",[4],-2.73% [at 30.8 µM]
same,activation,[5],0.526% [at 30.8 µM]
COc1ccc(OC)c2c1C(=O)c1ccccc1C2=O,Potency,[6],14.6 µM (active)
same,Potency,[1],inactive
same,Potency,[2],inactive
same,Potency,[3],inactive
same,Potency,[4],inactive
CCCN1C(=O)c2ccccc2NC1c1ccc(OC)c(CSc2ccccn2)c1 (stereo not drawn),Potency,[1],inactive
same,Potency,[2],inactive
same,Potency,[3],inactive
same,Potency,[4],inactive
same,Potency,[5],inactive
O=C(/C=C/c1ccc(O)c(O)c1)O[C@@H]1C[C@](O)(C(=O)O)C[C@@H](O)[C@H]1O,Potency,[1],inactive
same,activation,[2],"5.11% [at 17.1 µM, percent relative to cAMP agonist control]"
same,Potency,[3],inactive
same,"activity change, negative = inhibition",[4],-13.1% [at 30.8 µM]
same,activation,[5],-1.95% [at 30.8 µM]
same,outcome,[7],inactive
same,outcome,[8],inactive
same,Potency,[9],inactive
same,Potency,[10],inactive
same,Potency,[11],inactive
same,outcome,[12],inactive
same,Potency,[13],inactive
same,max response,[14],0.087%
same,outcome,[15],inactive
same,Potency,[16],inactive
same,outcome,[17],inactive
Oc1ccccc1CNc1ccc(OC(F)(F)F)cc1,Potency,[1],inactive
same,Potency,[2],inactive
same,Potency,[3],inactive
same,Potency,[4],inactive
same,Potency,[5],inactive

# From PubChem BioAssay (NCATS)
